Source: PubChem BioAssay (EPA / NIEHS)
Active and inactive are the calls of the source. Rule for the calls: active = hit-call score of the fitted dose curve at least 0.9, where 1 is the maximum; inactive = score below 0.9.

Assays:
[1] = read-out: Monokine induced gamma interferon (MIG), CXCL9 (gene 4283); assay: BSK_BE3C_MIG: BioMAP Diversity Plus: BE3C Assay for Monokine induced gamma interferon (MIG) Biomarker Activity (AID 2283035); settings: primary human bronchial epithelial cells; actives raise or lower the signal
Summary of the method: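 hu bronchial epithelial 1° cells, 24 h cpd; MIG by ELISA; bidirectional fit, DMSO = baseline.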

[2] = read-out: Transforming growth factor beta 1 (TGFb1), TGFB1 (gene 7040); assay: BSK_BE3C_TGFb1: BioMAP Diversity Plus: BE3C Assay for Transforming growth factor beta 1 (TGFb1) Biomarker Activity (AID 2283036); settings: primary human bronchial epithelial cells; actives raise or lower the signal
Summary of the method: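 Bronchial epithelial primary cells are treated with test chemical, then TGF-b1 is quantified by ELISA after 24 hours. Values derive from bidirectional fitting against DMSO, with cytotoxicity checked by SRB staining in parallel cultures.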

[3] = read-out: Plasminogen activator inhibitor-1 (PAI1), SERPINE1 (gene 5054); assay: BSK_BE3C_PAI1: BioMAP Diversity Plus: BE3C Assay for Plasminogen activator inhibitor-1 (PAI1) Biomarker Activity (AID 2283037); settings: primary human bronchial epithelial cells; actives raise or lower the signal
Summary of the method: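 Values derive from bidirectional fitting against DMSO baseline of PAI-1 levels, measured by ELISA in human bronchial epithelial cells 24 h after compound addition.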

[4] = read-out: urokinase plasminogen activator (uPA), PLAU (gene 5328); assay: BSK_BE3C_uPA: BioMAP Diversity Plus: BE3C Assay for urokinase plasminogen activator (uPA) Biomarker Activity (AID 2283038); settings: primary human bronchial epithelial cells; actives raise or lower the signal
Summary of the method: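 Primary human bronchial epithelial cells, uPA measured by ELISA 24 h after dosing. Bidirectional change relative to DMSO; cytotoxicity checked in parallel cultures by sulforhodamine B total-protein staining.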

[5] = read-out: Urokinase-type plasminogen activator receptor (uPAR), PLAUR (gene 5329); assay: BSK_BE3C_uPAR: BioMAP Diversity Plus: BE3C Assay for Urokinase-type plasminogen activator receptor (uPAR) Biomarker Activity (AID 2283039); settings: primary human bronchial epithelial cells; actives raise or lower the signal
Summary of the method: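 Steps: dose human primary bronchial epithelial cells, incubate 24 h, measure uPAR by ELISA, then fit gain- or loss-of-signal response bidirectionally relative to DMSO.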

[6] = read-out: Interleukin-6 (IL6), IL6 (gene 3569); assay: BSK_CASM3C_IL6: BioMAP Diversity Plus: CASM3C Assay for Interleukin-6 (IL6) Biomarker Activity for (AID 2283040); settings: primary human coronary artery smooth muscle cells; actives raise or lower the signal
[7] = read-out: Interleukin-8 (IL8), CXCL8 (gene 3576); assay: BSK_CASM3C_IL8: BioMAP Diversity Plus: CASM3C Assay for Interleukin-8 (IL8) Biomarker Activity (AID 2283042); settings: primary human coronary artery smooth muscle cells; actives raise or lower the signal;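 note: IL-8 protein level quantified by ELISA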
[8] = read-out: Human Leukocyte Antigen - DR isotype (HLADR), HLA-DRA (gene 3122); assay: BSK_CASM3C_HLADR: BioMAP Diversity Plus: CASM3C Assay for Human Leukocyte Antigen - DR isotype (HLADR) Biomarker Activity (AID 2283043); settings: primary human coronary artery smooth muscle cells; actives raise or lower the signal;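 note: cell-surface HLA-DR protein level quantified by ELISA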
[9] = read-out: Macrophage colony-stimulating factor (MCSF), CSF1 (gene 1435); assay: BSK_CASM3C_MCSF: BioMAP Diversity Plus: CASM3C Assay for Macrophage colony-stimulating factor (MCSF) Biomarker Activity (AID 2283044); settings: primary human coronary artery smooth muscle cells; actives raise or lower the signal;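 note: M-CSF protein amount quantified by ELISA after 24 h exposure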
[10] = read-out: Low-density lipoprotein receptor (LDLR), LDLR (gene 3949); assay: BSK_CASM3C_LDLR: BioMAP Diversity Plus: CASM3C Assay for Low-density lipoprotein receptor (LDLR) Biomarker Activity (AID 2283045); settings: primary human coronary artery smooth muscle cells; actives raise or lower the signal;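 note: LDLR protein level on the cell surface quantified by ELISA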
[11] = read-out: Monocyte Chemoattractant Protein-1 (MCP1), CCL2 (gene 6347); assay: BSK_CASM3C_MCP1: BioMAP Diversity Plus: CASM3C Assay for Monocyte Chemoattractant Protein-1 (MCP1) Biomarker Activity (AID 2283046); settings: primary human coronary artery smooth muscle cells; actives raise or lower the signal;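 note: MCP-1 level quantified by ELISA 24 h after dosing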
[12] = BSK_CASM3C_Proliferation: Cell Proliferation Assessment in the BioMAP Diversity Plus: CASM3C Assay (AID 2283047); settings: primary human coronary artery smooth muscle cells;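 note: sulforhodamine B total protein stain as relative cell number at 560 nm; sub-confluent cells exposed 48 h before staining; fitted both ways against DMSO so gain or loss of cell number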
[13] = read-out: Monokine induced gamma interferon (MIG), CXCL9 (gene 4283); assay: BSK_CASM3C_MIG: BioMAP Diversity Plus: CASM3C Assay for Monokine induced gamma interferon (MIG) Biomarker Activity (AID 2283048); settings: primary human coronary artery smooth muscle cells; actives raise or lower the signal;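 note: MIG protein level measured by ELISA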
[14] = read-out: serum amyloid A (SAA), SAA1 (gene 6288); assay: BSK_CASM3C_SAA: BioMAP Diversity Plus: CASM3C Assay for serum amyloid A (SAA) Biomarker Activity (AID 2283049); settings: primary human coronary artery smooth muscle cells; actives raise or lower the signal;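 note: SAA protein level quantified by ELISA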
[15] = BSK_CASM3C_SRB: Viability Assessment in the BioMAP Diversity Plus: CASM3C Assay (AID 2283050); settings: primary human coronary artery smooth muscle cells;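 note: total protein by SRB staining as cytotoxicity measure in parallel cultures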
[16] = read-out: Thrombomodulin, THBD (gene 7056); assay: BSK_CASM3C_Thrombomodulin: BioMAP Diversity Plus: CASM3C Assay for Thrombomodulin Biomarker Activity (AID 2283051); settings: primary human coronary artery smooth muscle cells; actives raise or lower the signal;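 note: thrombomodulin protein level measured by ELISA 24 h after dosing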
[17] = read-out: Tissue Factor, F3 (gene 2152); assay: BSK_CASM3C_TissueFactor: BioMAP Diversity Plus: CASM3C Assay for Tissue Factor Biomarker Activity (AID 2283052); settings: primary human coronary artery smooth muscle cells; actives raise or lower the signal;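 note: cell surface tissue factor protein level read by ELISA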
[18] = read-out: Urokinase-type plasminogen activator receptor (uPAR), PLAUR (gene 5329); assay: BSK_CASM3C_uPAR: BioMAP Diversity Plus: CASM3C Assay for Urokinase-type plasminogen activator receptor (uPAR) Biomarker Activity (AID 2283054); settings: primary human coronary artery smooth muscle cells; actives raise or lower the signal;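 note: cell-surface uPAR protein level quantified by ELISA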
[19] = read-out: Tissue plasminogen activator (tPA), PLAT (gene 5327); assay: BSK_BE3C_tPA: BioMAP Diversity Plus: BE3C Assay for Tissue plasminogen activator (tPA) Biomarker Activity (AID 2283041); settings: primary human bronchial epithelial cells; actives raise or lower the signal;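 note: tPA level quantified by ELISA one day after compound addition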
Summary of the method: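 Gain- or loss-of-signal in tPA, measured by ELISA, derived by bidirectional fitting against DMSO. Cells: human primary bronchial epithelial; read at 24 h after chemical dosing.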

[20] = read-out: Interferon-gamma inducible Protein 10 (IP10), CXCL10 (gene 3627); assay: BSK_hDFCGF_IP10: BioMAP Diversity Plus: hDFCGF Assay for Interferon-gamma inducible Protein 10 (IP10) Biomarker Activity (AID 2283053); settings: primary human foreskin fibroblasts; actives raise or lower the signal
Summary of the method: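 Cells: human dermal foreskin fibroblasts. Exposure: 24 h post-dosing. Detection: IP-10 ELISA, with values expressed against DMSO controls and fitted in both directions.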

Measured: AC50

CCc1cc(SCc2sc(-c3ccc(C(F)(F)F)cc3)nc2CN2CCN(c3ccc(OC)cc3)CC2)ccc1OCC(=O)O
active: [1] 5.52 µM | [2] 5.17 µM | [3] 3.07 µM | [4] 5.31 µM | [5] 5.38 µM | [6] 20 µM | [7] 34.1 µM | [8] 18.7 µM | [9] 36.1 µM | [10] 31.7 µM | [11] 37.4 µM | [12] 15.8 µM | [13] 39.1 µM | [14] 31.9 µM | [15] 30.1 µM | [16] 35.1 µM | [18] 15.3 µM
inactive: [17]

CCCN(C1CCN(C(=O)C2CCNCC2)CC1)[C@@H]1CCc2ccc(OC)cc2C1
inactive: [1] | [2] | [3] | [4] | [5] | [6] | [7] | [8] | [9] | [11] | [12] | [13] | [14] | [15] | [16] | [17] | [18]
active: [10] 35 µM

O=C(O)CC(O)C(=O)O (stereo not given)
inactive: [2] | [3] | [4] | [5] | [6] | [19] | [7] | [8] | [9] | [10] | [11] | [12] | [13] | [14] | [15] | [16] | [17] | [20] | [18]

Cc1[nH]cnc1C[C@H]1CCc2c(C)c3ccccc3n2C1=O
inactive: [1] | [2] | [3] | [4] | [6] | [7] | [8] | [9] | [11] | [13] | [14] | [15] | [16] | [17] | [20]
active: [5] 24.1 µM | [10] 18.5 µM | [12] 26.4 µM | [18] 22 µM

CCCCCCc1ccc(O)cc1O
inactive: [6] | [7] | [8] | [9] | [11] | [13] | [14] | [15] | [17] | [18]
active: [1] 30.9 µM | [2] 24.6 µM | [3] 31.6 µM | [4] 31.4 µM | [5] 34.1 µM | [10] 11.9 µM | [12] 32.6 µM | [16] 4.48 µM

CNCc1ccc(NC(=O)c2c[nH]c3c2C(=O)CCC3)cc1
inactive: [1] | [2] | [3] | [4] | [5] | [6] | [7] | [8] | [9] | [10] | [11] | [12] | [13] | [14] | [15] | [16] | [17] | [20] | [18]

Cc1c(-c2cccnc2)c2ccccc2n1CCCCC(=O)O
inactive: [2] | [3] | [4] | [5] | [6] | [19] | [7] | [9] | [10] | [11] | [12] | [13] | [14] | [15] | [16] | [17] | [20] | [18]
active: [8] 3.97 µM
